Source: PubChem (National Center for Advancing Translational Sciences (NCATS))
AmpC inh no detg = AmpC beta-lactamase inhibition without detergent; actives 0.52% (n = 330,000); P00811; Potency, µM (doses to about 57.1 µM), for the others: at the highest dose activity change, negative = inhibition, hits mostly inhibitors; AID 485341; AmpC nitrocefin hydrolysis, absorbance 480 nm, 0.0001% Triton;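 also: plate controls were no compound for no effect and no enzyme for full effect; nearly all actives have a fitted effect of over 20% in size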
Target sequence (P00811 whole entry, looked up): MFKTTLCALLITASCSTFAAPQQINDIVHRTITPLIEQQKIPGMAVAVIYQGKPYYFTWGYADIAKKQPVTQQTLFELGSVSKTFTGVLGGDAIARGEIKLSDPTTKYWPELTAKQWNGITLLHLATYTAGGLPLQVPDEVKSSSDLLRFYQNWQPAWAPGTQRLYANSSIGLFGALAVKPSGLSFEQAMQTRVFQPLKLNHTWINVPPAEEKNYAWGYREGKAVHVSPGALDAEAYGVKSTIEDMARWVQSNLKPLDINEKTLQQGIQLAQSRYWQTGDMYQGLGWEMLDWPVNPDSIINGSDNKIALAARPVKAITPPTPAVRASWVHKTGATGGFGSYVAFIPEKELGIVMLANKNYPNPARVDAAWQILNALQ
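AmpC (5.3 nM in the dispensed reagent) in 20 mM phosphate pH 7.0 with 0.01% (detergent screen) or 0.0001% Triton X-100 was preincubated with compounds for 15 min at room temperature. Nitrocefin was then added from an 800 uM solution, and hydrolysis was followed at 480 nm.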
AmpC inh detg = AmpC beta-lactamase inhibition with detergent present | P00811 | AmpC hydrolysis of nitrocefin, absorbance 480 nm, 0.01% Triton | Potency, µM (titrated, usually from 114 µM), for inactives: top-dose activity change, negative = inhibition, most hits filed as inhibitors | actives 0.041% (n = 370,000);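 also: 0% = no-compound wells and -100% = no-enzyme wells; nearly all actives have a fitted effect of over 25% in size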
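AmpC (5.3 nM in the dispensed reagent) in 20 mM phosphate pH 7.0 with 0.01% (detergent screen) or 0.0001% Triton X-100 was preincubated with compounds for 15 min at room temperature. Nitrocefin was then added from an 800 uM solution, and hydrolysis was followed at 480 nm.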
RE007 growth inh = less growth of the S. pombe RE007 Vpr strain; actives 0.21% (n = 360,000); Potency, µM (highest dose often 92.2 µM), inactives show at the highest dose activity change, negative = less growth, actives largely listed as inhibitors; AID 651644; S. pombe RE007 Vpr strain, BacTiter-Glo ATP luminescence, 24 h; active = well fitted falling curve with a large enough effect; inconclusive = small, poorly fitted or top-dose-only effect; inactive = no such curve, though single readings can be large or run the other way; also: nearly all actives have a fitted effect of over 50% in size
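Fission yeast strain RE007, carrying one chromosomally integrated HIV-1 vpr copy, was seeded at OD 0.01 in PMG+AL medium with 23 nL pinned compound. After 24 h at 30 °C and 99% humidity, viability was read by BacTiter-Glo luminescence.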
Sm TGR block = S. mansoni TGR enzyme inhibition | actives 3% (n = 360,000) | Q962Y6 | AID 485364 | purified TGR, DTNB reduction, TNB absorbance 405 nm | Potency, µM (series often up to 114 µM), for the others: top-dose activity change, negative = inhibition, actives largely listed as inhibitors; also: nearly all actives have a fitted effect of over 60% in size
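Kinetic colorimetric format: TGR-catalysed, NADPH-driven DTNB reduction monitored via TNB absorbance. Enzyme dispensed at 20 nM; compound exposure 15 min at room temperature before reaction start.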
Giardia FBPA inh = inhibitors of Giardia lamblia fructose-1,6-bisphosphate aldolase; actives 0.71% (n = 290,000); Potency, µM (titrated, usually from 59.6 µM), for the others: at the highest dose activity, negative = inhibition, usual class: inhibitors; A8B2U2; purified Giardia FBPA; also: nearly all actives have a fitted effect of over 55% in size
Target sequence (A8B2U2 whole entry, looked up): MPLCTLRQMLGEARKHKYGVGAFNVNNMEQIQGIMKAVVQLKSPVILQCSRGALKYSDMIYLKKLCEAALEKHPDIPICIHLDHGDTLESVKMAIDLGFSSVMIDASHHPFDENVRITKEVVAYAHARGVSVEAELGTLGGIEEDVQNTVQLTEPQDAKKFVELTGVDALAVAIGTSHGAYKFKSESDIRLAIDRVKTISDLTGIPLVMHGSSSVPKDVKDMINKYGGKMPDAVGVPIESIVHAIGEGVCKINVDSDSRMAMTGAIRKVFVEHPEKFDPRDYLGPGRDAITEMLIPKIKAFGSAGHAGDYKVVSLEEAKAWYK
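Giardia FBPA (40 nM reagent) was preincubated 10 min at RT with compound (up to 57.5 uM final), then substrate plus GAPDH/TPI/NAD/arsenate coupling system with diaphorase/resazurin was added; resorufin fluorescence (525/598 nm) was read after 20 min.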
An asterisk follows results filed as active; ? = inconclusive; nt = no result shown; [ ] = another dose, or the depositor's remark. Only some compounds are listed: those with a hit (about 3.4% of all), similar ones and a draw of the others. Unless noted, calls follow the shape of the dose curve; as a rule, active = well fitted curve in the direction sought with a large enough effect; inconclusive = small, poorly fitted or top-dose-only effect, or another doubt; inactive = no such curve, though single readings can be large; an effect the other way counts as inactive or inconclusive. Unless noted, % is scaled to controls: 0 for no effect and ±100 for the full control effect; potency is read from the fitted curve at half-maximal effect.

SMILES	AmpC inh no detg	AmpC inh detg	RE007 growth inh	Sm TGR block	Giardia FBPA inh
CCCCCCCCCCCCCCCCCCc1ccc(C(=O)/C=C\C(=O)O)cc1	nt	nt	nt	nt	8.7%
O=C1[C@H]2C(c3ccccc3)=NN(c3ccccc3)[C@H]2C(=O)N1c1ccccc1	-35.2%	8.8%	-0.9%	-0.4%	-7.4%
CC(C)(C)c1nc2c(Br)cc(Br)cc2c(=O)o1	-49.5%	-10.4%	-2.7%	-9.8%	-11.8%
CC(Sc1ccsc1[N+](=O)[O-])C(=O)NCc1ccco1 (centres undefined)	-38.7%	6.5%	8.9%	22.4µM*	-11.6%
CC(C)Nc1nc(Cl)nc(N(C#N)CN2C(=O)c3ccccc3S2(=O)=O)n1	-38.9%	6.7%	-0.9%	20µM*	-18.7%
Cc1ccc(Cl)cc1N1CCN(S(=O)(=O)c2ccc3c(c2)NC(=O)C(C)C(=O)N3)CC1 (centres undefined)	11.2µM*	-5.1%	2.1%	79.4µM*	11.4%
O=C(OCn1ncc(Cl)c(Cl)c1=O)c1ccc(F)cc1	-14.3%	-13.3%	nt	7.08µM*	2.6%
CCCN(CC#CC(O)(c1ccccc1)c1cccnc1)CCC (centres undefined)	118.8%	-2.3%	0.4%	15.0%	?
CCOc1cc(/C=N/NC(N)=O)ccc1OC(=O)c1ccc(C)cc1	32.7%	-1.4%	nt	-14.6%	-0.9%
Cc1cc(Cl)nc(Cl)c1C(=O)NC(=O)NCCC(C)C	-32.1%	?	9.8%	?	-1.5%
O=C(Nc1ccccc1)c1cc2ccccc2c(=O)s1	-19.3%	89.1µM*	-0.4%	2.9%	2.8%
Cc1nc2cc(-c3cccc(F)c3)nn2c(C)c1CCC(=O)NCCc1ccccc1	nt	-3.9%	nt	22.4µM*	nt
COc1ccc(C(=S)NCS(=O)(=O)c2ccc(C)cc2)cc1	-55.0%	?	2.5%	2.51µM*	-8.7%
Cc1oc(-c2cccs2)nc1CS(=O)CC(=O)NCCc1ccccc1 (centres undefined)	-10.4%	-22.0%	-1.6%	10µM*	0.1%
CC1c2cccn2CCN1S(=O)(=O)c1ccc(F)cc1 (centres undefined)	-13.7%	-2.5%	-0.1%	?	nt
CCc1[nH]c(=O)c(C#N)c2c1CSC(C)(C)C2	-23.9%	-7.4%	2.3%	?	-11.0%
Cc1ccc(OCCOc2ccc(Br)cc2/C=N\NC(N)=O)cc1	-49.5%	0.7%	-10.6%	nt	-2.8%
COc1ccc(C2C3=C(CCCC3=O)N(CC(=O)O)C3=C2C(=O)CCC3)cc1Br	nt	nt	-14.0%	nt	nt
O=C(CN1CCOC1=O)N1CCCC(N2CCN(c3cccc(C(F)(F)F)c3)CC2)C1 (centres undefined)	43.2%	-9.9%	-0.8%	39.8µM*	nt
S=C(NCC1CCCO1)Nc1ccc(Cl)cc1Cl (centres undefined)	-17.1%	-4.3%	1.7%	50.1µM*	-0.4%
N#Cc1ccccc1S(=O)(=O)N1CCC(C(=O)Nc2cccc(C(=O)NC3CC3)c2)CC1	-29.2%	0.0%	2.4%	-10.9%	nt
CCOc1ccccc1C(=O)Nc1ccc(C(=O)c2ccccc2)cc1	-23.8%	-3.3%	-2.2%	4.47µM*	4.5%
COc1ccc(CCNC2=C(Cl)C(=O)N(CCc3ccc(OC)c(OC)c3)C2=O)cc1OC	84.5%	-6.1%	10.8%	-12.7%	2.6%
COc1ccccc1/C=C/C(=O)NCC(=O)N1CCC(N(C)C2CCCC2)CC1	4.7%	0.0%	-0.2%	-20.8%	19.9%
COC(=O)c1c(C)oc(C)c1S(=O)(=O)N(C)C1CCCCC1	9.6%	2.1%	-6.1%	44.7µM*	6.5%
SMILES	AmpC inh no detg	AmpC inh detg	RE007 growth inh	Sm TGR block	Giardia FBPA inh
CCn1cc(S(=O)(=O)c2ccc(C)cc2)[nH]c1=O	-20.7%	-3.7%	4.8%	6.2%	0.9%
CSc1nsc(/C=C/Nc2ccc(O)cc2C)c1C#N	-58.5%	?	-17.8%	-2.3%	17.7µM*
O=C1CC(SC2=NCCS2)C(=O)N1c1ccc(Cl)cc1 (centres undefined)	-17.4%	-13.4%	7.8%	56.2µM*	4.8%
Cn1c2ccccc2c2cc(C(=O)NNC(=O)CCl)sc21	-6.0%	0.8%	-5.5%	39.8µM*	-3.8%
C/C=C/C(=O)N1CC2(CC(c3cccc(NC(=O)/C(C)=C/C)c3)=NO2)C[C@H]1C(N)=O (some centres undefined)	-2.1%	1.0%	-9.0%	-24.5%	-11.4%
O=C(CN1CCCCC1)Nc1ccc(NC(=O)c2ccccc2Cl)cc1Cl	-35.7%	-26.1%	-19.7%	-12.0%	-8.9%
Cc1ccc(NNC2CC(=O)N(c3cccc(Cl)c3)C2=O)cc1 (centres undefined)	-53.0%	-3.1%	3.7%	44.7µM*	-12.9%
O=C(c1ccco1)[C@@H]1[C@@H]2C(=O)N(c3ccccc3)C(=O)[C@@H]2C2c3ccccc3C=CN21 (some centres undefined)	-16.4%	-12.8%	-15.1%	56.2µM*	-20.7%
S=C(Nc1ccc(Cl)c(Cl)c1)NC1CCCCC1	-30.7%	-3.3%	8.5%	2.2%	9.8%
CCOc1ccc(OCC(=O)c2c(O)c3ccccc3oc2=O)cc1	-57.8%	-8.0%	-18.0%	17.8µM*	?
CCc1ccc(-c2nc(CS(=O)CC(=O)NCCc3ccc(Cl)cc3)c(C)o2)cc1 (centres undefined)	nt	4.9%	nt	31.6µM*	nt
COC(=O)c1[nH]c2cc(OC)ccc2c1NC(=O)c1nonc1C	-14.0%	-3.4%	10.4%[3.69 µM]	-27.1%	2.8%
C/C=C/C=C\C(=O)Nc1cccc(C2=NOC3(C2)C[C@@H](C(N)=O)N(C(=O)c2cc([N+](=O)[O-])cc([N+](=O)[O-])c2C)C3)c1 (some centres undefined)	86.8%	2.4%	-15.2%	2.82µM*	-20.0%
CCCCC(=O)c1c(O)c2ccccc2oc1=O	-17.5%	-7.7%	?	-11.6%	-20.4%
Cc1c2c(=O)n(-c3nc4ccccc4s3)nc-2cc(O)n1Cc1ccccc1	15.8µM*	0.0%	4.5%	-7.4%	-6.2%
C=CCOc1cccc(C2C(C(=O)c3ccc(C)o3)=C(O)C(=O)N2Cc2ccncc2)c1 (centres undefined)	-14.5%	-10.9%	3.5%	?	-10.0%
Cc1ccc2nc(NC(=O)C3CCCN(S(=O)(=O)c4cnc[nH]4)C3)sc2c1 (centres undefined)	-23.3%	?	-8.5%	-15.2%	-8.1%
O=C(Nc1ccc2nc(-c3ccccc3)[nH]c2c1)c1ccco1	-23.9%	2.8%	-1.0%	28.2µM*	-5.2%
C=C(C)CNC(=S)Nc1cccc(N)n1	-47.7%	-0.5%	?	2.82µM*	-26.6%
COc1cccc(CN(CCC(=O)O)Cc2cccc(OC)c2)c1	nt	nt	6.7%	nt	nt
C=C1C[C@H](OC(=O)C(C)(O)CCl)C2C(=C)C(=O)O[C@@H]2C2C1C[C@H](O)[C@]2(O)CCl (some centres undefined)	nt	nt	nt	nt	0.3%
COCCn1c(C)cc(C(=O)CN2CCCCC2)c1C	13.9%	-0.6%	3.4%	-23.0%	0.8%
CCOc1ccc(C(C)=O)cc1COC(=O)c1ccc2c(c1)NC(=O)CS2	-7.0%	9.6%	10.0%	11.2µM*	nt
Cc1cc(NS(=O)(=O)c2ccc(NC(=S)NC(=O)c3ccccc3)cc2)no1	-30.2%	-7.1%	-11.5%	50.1µM*	-0.4%
Cc1cccc(N2C(=O)CC(N3CCN(c4ccc(Cl)cc4)CC3)C2=O)c1 (centres undefined)	105.0%	?	-1.4%	-20.0%	5.2%
